The text below walks through data of PubChem BioAssay.

Records with an inconclusive call do not appear. For part of these data: Measured potencies and affinities stand elsewhere. The source made the active and inactive calls. Unless noted, no rule for the calls is given here.

Experiment [1] is described as follows: polyglutamine-triggered caspase-3 activation inhibitors, cell-based (AID 1583). As to conditions: polyglutamine-induced caspase-3 activation, cell assay; stronger effect = higher value;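 tested at 10 µM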.
A short description of experiment [2]: suppressors of polyQ aggregation in yeast, 75Q-TubU reporter (AID 1593). As to conditions: Yeast 75Q polyglutamine aggregation reporter.
Experiment [3] can be described thus: rescue of polyQ-huntingtin neuronal dysfunction in worms, whole organism, C. elegans mechanosensory neurons, N-terminal huntingtin (AID 1599). The settings on record: touch response, stronger effect = higher value.
A short description of experiment [4]: inhibitors of mitochondrial cytochrome c release, biochemical, purified mitochondria (AID 1603).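 Also: mouse liver mitochondria challenged with calcium chloride; signal normalized to the plate average as 100%.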 As to conditions: stronger effect = lower value.
A short description of experiment [5]: inhibitors of polyQ protein aggregation (AID 1604). As to conditions: polyglutamine-induced protein aggregation inhibition assay; stronger effect = higher value; tested at 2.5 µM.
The nature of experiment [6]: enhancers of glutamate uptake in motor neurons, MN-1 cell line (AID 1612).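 Also: tested at 1 µM final; 0% = mean of DMSO vehicle wells on each plate; positive means more glutamate uptake than control and negative means less.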 The settings on record: MN-1 motor neuron cells, stronger effect = higher value.
A short description of experiment [7]: reducers of polyQ inclusions in PC12 cells, cell-based, NGF-treated PC12, GFPQ80 (AID 1614).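 Also: lower means fewer inclusions and 0 means no inclusions at all.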 As to conditions: PC12 NGF-treated GFP-polyQ80 inclusion reduction.
A short description of experiment [8]: suppressors of polyglutamine aggregation in yeast, 75Q-TubH (AID 1616). As to conditions: S. cerevisiae 75Q-TubH polyglutamine aggregation suppression; stronger effect = higher value.
Experiment [9] can be described thus: protection against mutant huntingtin cytotoxicity, PC12 cells, LDH release (AID 1610). The settings on record: PC12 mutant huntingtin toxicity, final LDH at 4 uM, stronger effect = lower value.
Experiment [10] is described as follows: circadian clock period modulators, cell-based, LOPAC library, luminescence reporter (AID 2774).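 Also: values are relative to mean of DMSO wells on each plate.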 As to conditions: circadian reporter cells, at 7 µM, actives lie on both sides.
A short description of experiment [11]: hESC survival regulators, cell-based (AID 493140).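 Also: cells exposed to compounds for four days before counting.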 As to conditions: human embryonic stem cell survival screen; stronger effect = higher value.
Experiment [12] concerns the target ATP-dependent translocase ABCB1 (Homo sapiens) (UniProt P08183). The experiment in a line: MDR1 (ABCB1) efflux transporter inhibition, cell-based (AID 377; in the data active = fluorescence slope change above about 50%). The settings on record: MDR1-expressing cells, fluorescent substrate accumulation slope; stronger effect = higher value; concentration not given here.
The nature of experiment [13]: inhibitors of polyQ aggregate elongation, biochemical, solid-phase synthetic aggregates, QA3 (AID 1585). As to conditions: biotin-polyQ incorporation; EC50: measured here: elongation inhibition potency; inhibition: at 100 µM, stronger effect = higher value.

Sequence of ATP-dependent translocase ABCB1 (Homo sapiens) (P08183 whole entry, looked up): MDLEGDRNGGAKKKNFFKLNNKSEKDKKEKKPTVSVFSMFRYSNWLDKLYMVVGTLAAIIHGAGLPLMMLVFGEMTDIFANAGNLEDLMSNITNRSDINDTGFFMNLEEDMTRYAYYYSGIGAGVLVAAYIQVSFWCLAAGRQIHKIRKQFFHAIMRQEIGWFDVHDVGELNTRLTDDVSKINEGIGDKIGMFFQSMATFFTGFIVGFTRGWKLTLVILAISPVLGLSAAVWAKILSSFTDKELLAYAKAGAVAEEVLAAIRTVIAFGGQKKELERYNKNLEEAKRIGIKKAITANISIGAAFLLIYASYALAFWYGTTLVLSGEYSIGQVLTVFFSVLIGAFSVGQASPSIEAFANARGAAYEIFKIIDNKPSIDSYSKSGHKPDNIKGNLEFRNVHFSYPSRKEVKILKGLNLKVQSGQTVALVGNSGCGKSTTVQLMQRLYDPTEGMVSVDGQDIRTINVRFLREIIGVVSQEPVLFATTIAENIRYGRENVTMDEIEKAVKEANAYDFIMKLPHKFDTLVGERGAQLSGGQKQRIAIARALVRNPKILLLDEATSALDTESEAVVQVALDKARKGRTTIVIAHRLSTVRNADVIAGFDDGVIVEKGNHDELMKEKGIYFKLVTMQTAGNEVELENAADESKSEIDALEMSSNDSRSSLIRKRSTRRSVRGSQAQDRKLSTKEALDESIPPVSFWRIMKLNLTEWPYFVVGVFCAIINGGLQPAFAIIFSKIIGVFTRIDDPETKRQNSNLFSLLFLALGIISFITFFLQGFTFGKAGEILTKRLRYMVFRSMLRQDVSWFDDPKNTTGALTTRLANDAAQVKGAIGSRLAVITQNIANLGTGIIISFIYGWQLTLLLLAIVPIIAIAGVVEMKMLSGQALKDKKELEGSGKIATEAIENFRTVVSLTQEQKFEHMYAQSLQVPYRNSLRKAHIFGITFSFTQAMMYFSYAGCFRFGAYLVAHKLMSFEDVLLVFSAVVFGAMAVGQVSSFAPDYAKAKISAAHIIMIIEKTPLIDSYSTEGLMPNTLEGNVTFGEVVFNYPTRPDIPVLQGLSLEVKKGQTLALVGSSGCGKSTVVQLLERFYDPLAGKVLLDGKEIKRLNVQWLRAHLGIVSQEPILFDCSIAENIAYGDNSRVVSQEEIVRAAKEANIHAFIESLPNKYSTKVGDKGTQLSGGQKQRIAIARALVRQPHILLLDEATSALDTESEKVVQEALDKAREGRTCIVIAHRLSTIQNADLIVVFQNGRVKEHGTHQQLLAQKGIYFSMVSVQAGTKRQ

In the case of `CCN(CC)C(=O)c1cccc(C)c1`, in [1], the inhibition worked out at 9.84%. Moreover, the score in experiment [2] worked out at 1.21. For the same molecule, in experiment [3], the rescue above control was -4.11. In experiment [4], the cytochrome c release ratio is 1.07. The inhibition of aggregation in experiment [5] is 28.8%. In addition, the glutamate uptake change in experiment [6] worked out at 1.78%. The molecule also came in with an inclusion score in experiment [7] of 2. The molecule also gave an aggregation suppression score in [8] of 1.01.
On to `C[C@H]1c2cccc(O)c2C(O)=C2C(=O)[C@]3(O)C(O)=C(C(N)=O)C(=O)[C@@H](N(C)C)[C@@H]3[C@@H](O)[C@@H]21`, for which, in [1], the inhibition is -6.11%. The molecule further yielded a score in experiment [2] of 0.83. This molecule also yielded a rescue above control in experiment [3] of 0. In addition, the cytochrome c release ratio in [4] is 0.35. The inhibition of aggregation in experiment [5] stood at 64.1%. In [9], this molecule registered a normalised LDH release of 0.903. The glutamate uptake change in experiment [6] is -7.42%. For the same molecule, the inclusion score in experiment [7] turned out to be 0.5. In experiment [8], this molecule returned an aggregation suppression score of 0.446. Moreover, in experiment [10], the period change was -0.14 h (inactive).
Consider `O=C(Nc1ccc([N+](=O)[O-])cc1Cl)c1cc(Cl)ccc1O`, for which the inhibition in [1] turned out to be 63.3%. In addition, in experiment [2], the score worked out at 1.5. Further, the rescue above control in [3] is -13. Moreover, in experiment [4], the cytochrome c release ratio is 0.91. The same molecule displayed an inhibition of aggregation in experiment [5] of 41.7%. In experiment [9], the normalised LDH release was -0.146. The glutamate uptake change in experiment [6] is -52.2%. For the same molecule, in experiment [8], the aggregation suppression score came out at 0.882. For the same molecule, in [10], the period change is 0.06 h (inactive). For the same molecule, in experiment [11], the survival was 1.67 (inactive).
As to `O=C(O)c1ccccc1O`, the inhibition in experiment [1] amounted to 11.5%. The score in experiment [2] is 0.77. Moreover, the rescue above control in experiment [3] was -5.04. Besides, the cytochrome c release ratio in experiment [4] amounted to 0.97. Moreover, in experiment [5], the inhibition of aggregation was found to be 56.1%. The glutamate uptake change in experiment [6] was 15.9%. Also, the inclusion score in experiment [7] amounted to 2. In experiment [8], this molecule gave an aggregation suppression score of 0.863.
As for `CCN(CC)CCNc1ccc(CO)c2sc3ccccc3c(=O)c12`, in experiment [12], the fluorescence slope change is -2.7% (inactive). Besides, the inhibition in experiment [1] was 2.1%. In addition, in [13], the EC50 came to 71 µM and the inhibition is 82.8% (active). In addition, the score in experiment [2] was found to be 1.79. Further, the rescue above control in experiment [3] was -7.32. Besides, the cytochrome c release ratio in experiment [4] was found to be 1.54. The same molecule came in with an inhibition of aggregation in experiment [5] of 91.6%. Further, in [9], the normalised LDH release turned out to be 0.8. For the same molecule, in [6], the glutamate uptake change was 14.7%. In experiment [8], this molecule returned an aggregation suppression score of 0.977. Besides, the survival in [11] is 1.33 (inactive).
Regarding `O=C(N[C@H](CO)[C@H](O)c1ccc([N+](=O)[O-])cc1)C(Cl)Cl`, the inhibition in experiment [1] was -3.82%. Besides, in experiment [2], the score was determined as 1. Besides, the rescue above control in experiment [3] was -3.71. Besides, the cytochrome c release ratio in experiment [4] is 0.72. Further, in [5], the inhibition of aggregation amounted to 55%. Further, the glutamate uptake change in experiment [6] worked out at 7.27%. For the same molecule, the inclusion score in experiment [7] was found to be 2. In experiment [8], the aggregation suppression score was found to be 1.2.
`C=C1c2cccc(O)c2C(O)=C2C(=O)[C@]3(O)C(O)=C(C(N)=O)C(=O)[C@@H](N(C)C)[C@@H]3[C@@H](O)[C@H]12`: in [1], the inhibition was -86.7%. Also, in [13], the EC50 is 132 µM and the inhibition was 60% (active). Further, the score in experiment [2] came out at 0.99. The rescue above control in experiment [3] was found to be 0. Moreover, in experiment [4], the cytochrome c release ratio was found to be 0.49. The inhibition of aggregation in experiment [5] amounted to 29.5%. Moreover, the glutamate uptake change in experiment [6] was -2.5%. For the same molecule, in [7], the inclusion score turned out to be 1. The same molecule registered an aggregation suppression score in experiment [8] of 0.29. In experiment [11], the survival is 4.33 (inactive).
As for `Cc1cc(C2CCCCC2)n(O)c(=O)c1`, the inhibition in [1] was found to be 60.9%. The score in experiment [2] stood at 0.13. The molecule further showed a rescue above control in experiment [3] of 6.29. The cytochrome c release ratio in experiment [4] was determined as 0.91. In experiment [5], this molecule returned an inhibition of aggregation of 72.2%. In experiment [9], this molecule yielded a normalised LDH release of 0.668. Moreover, the glutamate uptake change in [6] is -12%. In experiment [8], this molecule displayed an aggregation suppression score of 0.0349. The survival in experiment [11] was 0.667 (inactive).
Turning to `C[N+](C)(C)CCOC(N)=O`, in [12], the fluorescence slope change is 12.8% (inactive). In addition, the inhibition in experiment [1] was 19.3%. Besides, in [2], the score is 1.38. Further, the rescue above control in experiment [3] worked out at 2.63. Further, in [4], the cytochrome c release ratio came out at 0.77. The molecule further gave an inhibition of aggregation in [5] of 60.9%. In addition, the normalised LDH release in experiment [9] was found to be 0.399. Besides, the glutamate uptake change in experiment [6] was -6.66%. Moreover, the inclusion score in [7] is 2. The same molecule returned an aggregation suppression score in experiment [8] of 1.67. The period change in experiment [10] is 0.05 h (inactive). Also, the survival in experiment [11] was 4.67 (inactive).
As for `CN(C)c1ccc(C(=C2C=CC(=[N+](C)C)C=C2)c2ccc(N(C)C)cc2)cc1`, the inhibition in experiment [1] stood at 60.7%. Further, the score in [2] is -6.36. In [3], this molecule registered a rescue above control of 0. Besides, the cytochrome c release ratio in [4] is 1.35. In experiment [5], this molecule returned an inhibition of aggregation of 16.7%. In experiment [9], this molecule registered a normalised LDH release of 0.824. Also, in experiment [6], the glutamate uptake change was -15.7%. Moreover, the aggregation suppression score in experiment [8] is -1.97.
